Bioassay records as filed in PubChem.
HP1b chromo inh – HTS for Inhibitors of HP1-beta Chromodomain Interactions with Methylated Histone Tails. Potency, µM (doses to about 114 µM), actives largely listed as inhibitors. Chromobox protein homolog 1 (Homo sapiens), P83916. actives 0.56% (n = 390,000). AlphaScreen HP1-beta / biotin-H3K9me3 peptide binding; note: nearly all actives have a fitted effect of over 70% in size
Target sequence (P83916 whole entry, looked up): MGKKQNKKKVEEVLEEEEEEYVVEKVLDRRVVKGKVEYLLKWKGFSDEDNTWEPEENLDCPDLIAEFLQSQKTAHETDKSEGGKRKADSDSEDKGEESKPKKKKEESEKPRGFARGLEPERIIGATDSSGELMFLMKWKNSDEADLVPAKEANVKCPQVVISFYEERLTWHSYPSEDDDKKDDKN
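Compound inhibition of the preformed complex between 50 nM HP1-beta and 50 nM biotinylated H3K9me3 peptide was read by AlphaScreen. Buffer was PBS pH 7.4 with 0.01% Tween-20. Incubations ran 30 min at room temperature, with 10 ug/mL donor/acceptor beads.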
BAZ2B block – qHTS Assay for Inhibitors of BAZ2B. Bromodomain adjacent to zinc finger domain protein 2B (Homo sapiens), Q9UIF8. AlphaScreen BAZ2B-H3K14Ac peptide displacement. Potency, µM (doses to about 114 µM), most hits filed as inhibitors. actives 4.4% (n = 360,000). AID 504333, 2011; note: nearly all actives have a fitted effect of over 60% in size
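BAZ2B 50 nM plus b-H3(5-23)K14Ac 50 nM, PBS pH 7.4/0.01% Tween-20, 30 min RT; compound added (max 110 uM), 30 min RT; streptavidin donor/Ni-chelate acceptor beads 10 ug/mL final, 20 min dark; AlphaScreen read.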
JMJD2A Tudor – qHTS Assay for Inhibitors of JMJD2A-Tudor Domain; Lysine-specific demethylase 4A (Homo sapiens), O75164; AID 504339, 2011; AlphaScreen JMJD2A-Tudor / H3K4me3 peptide binding; Potency, µM (highest dose often 114 µM), usual class: inhibitors; actives 4.4% (n = 390,000); note: nearly all actives have a fitted effect of over 50% in size
Sfp PPTase inh – qHTS Assay for Inhibitors of Bacillus subtilis Sfp phosphopantetheinyl transferase (PPTase). Biochemical Sfp PPTase activity, qHTS. 4'-phosphopantetheinyl transferase ffp (Bacillus subtilis), Q9F4F7. actives 3.5% (n = 310,000). AID 1490, 2009. Potency, µM, actives largely listed as inhibitors;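 note: the enzyme is Sfp with the accession as filed and its product quenches rhodamine fluorescence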
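Compounds were incubated with enzyme (final 15 nM) for 15 min at room temperature before substrate addition started the reaction. Fluorescence at 525 nm excitation, 598 nm emission was recorded immediately and after 30 minutes.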
G9a inh – qHTS Assay for Inhibitors of Histone Lysine Methyltransferase G9a | Histone-lysine N-methyltransferase EHMT2 (Homo sapiens), Q96KQ7 | G9a H3K9 monomethylation, AlphaScreen, 2 h | Potency, µM (highest dose often 102 µM), most hits filed as inhibitors | actives 8.8% (n = 350,000) | AID 504332, 2011; note: nearly all actives have a fitted effect of over 75% in size
Target sequence (Q96KQ7 913-1193 limits assumed): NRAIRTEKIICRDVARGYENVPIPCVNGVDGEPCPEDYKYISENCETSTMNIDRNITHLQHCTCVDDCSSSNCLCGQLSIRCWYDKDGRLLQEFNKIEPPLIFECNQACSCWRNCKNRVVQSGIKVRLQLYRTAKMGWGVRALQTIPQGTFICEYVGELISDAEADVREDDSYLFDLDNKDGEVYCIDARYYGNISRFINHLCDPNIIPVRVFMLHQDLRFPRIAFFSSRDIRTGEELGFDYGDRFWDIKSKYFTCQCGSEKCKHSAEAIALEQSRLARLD
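Signal arises when biotinylated H3K9 peptide, once monomethylated, bridges streptavidin donor and antibody-captured acceptor beads. Enzyme at 20 nM was preincubated 15 min with test compounds; peptide 500 nM and SAM 20 uM then reacted for 2 h.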
Numbers stand for hits; . = inactive; ? = inconclusive; / = no result shown; [ ] = remark or other dose. Only some compounds are listed: those with a hit (about 12% of all), similar ones and a draw of the others. Calls come from the whole dose curve; as a rule, active = well fitted curve in the direction sought with a large enough effect; inconclusive = small, poorly fitted or top-dose-only effect, or another doubt; inactive = no such curve, though single readings can be large; an effect the other way counts as inactive or inconclusive.

SMILES	HP1b chromo inh	BAZ2B block	JMJD2A Tudor	Sfp PPTase inh	G9a inh
CCn1c(CSc2nc3ccccc3s2)n[nH]c1=S	.	.	11µM	.	2.8µM
O=C(Nc1nnc(SCC(=O)N2CCOCC2)s1)c1ccccc1	.	.	?	.	10µM
O=C(/C=C/c1ccccc1[N+](=O)[O-])Oc1ccccc1	/	?	/	.	71µM
Cn1cc[nH]c1=S	.	.	?	?	45µM
O=C1/C(=C\c2ccc(O)cc2)SC(=S)N1Cc1ccccc1	?	50µM	?	.	/
O=C(Nc1ncccc1O)c1ccc(Oc2ccccc2)cc1	.	.	?	.	.
CCC(=O)Nc1cccc(C2=NOC3(C2)C[C@@H](C(N)=O)N(C(=O)CC)C3)c1 (some centres not stated)	.	.	.	.	.
O=C(CCN=C1NS(=O)(=O)c2ccccc21)Nc1ccc(F)cc1Cl	.	/	.	/	/
COc1ccc(CC(=O)Nc2c(C(=O)N3CCN(c4ncccn4)CC3)oc3ccccc23)cc1OC	.	.	.	.	.
CCCSc1ncc(Cl)c(C(=O)N2CCN(c3cccc(Cl)c3)CC2)n1	.	.	.	/	.
Cc1cc2c(s1)c1cnn(Cc3ccc(C#N)cc3)c(=O)c1n2C	/	/	.	/	/
CCc1ccc(-c2cnc3nc[nH]c(=O)c3n2)cc1	.	/	.	/	/
Clc1cc(Cl)c(OCC#CI)cc1Cl	/	/	/	79µM	.[12.7 µM]
CCN1CCc2c(sc(NC(=O)c3ccc(S(=O)(=O)N4CCOCC4)cc3)c2C(N)=O)C1	.	.	.	.	56µM
OCC[C@@H]1C[C@H](O)[C@@H](O)[C@@]2(CCCc3ccccc3O2)O1	.	.	.	.	28µM
O=C(/C=C/c1ccc([N+](=O)[O-])cc1)Nc1ncc([N+](=O)[O-])s1	.	35µM	.	40µM	50µM
CC1(C)Cc2nc3oc4c(NCCCN5CCOCC5)ncnc4c3cc2CO1	.	.	.	.	/
O=C(C1=C(O)C(=O)N(c2nccs2)C1c1ccccc1)c1cc2ccccc2o1 (configuration not stated)	.	39.8µM	.	5.01µM	3.55µM
O=C(Nc1ccnn1C1CCN(C(=O)c2cccc(Cl)c2)CC1)C1CC1	.	.	.	.	/
Cc1cc(OCCOCCN2CCCC2)ccc1C(C)C	.	?	5µM	.	20µM
Cc1ccc(/C=C2\SC(=S)N(/N=C/c3cc([N+](=O)[O-])ccc3O)C2=O)o1	44.7µM	11.2µM	56.2µM	25.1µM	6.31µM
O=C1N(Cc2cccnc2)C[C@@H]2C[C@@H](c3ccc(-c4ccccc4)cc3)N3CCC[C@@]123	.	.	.	.	50.1µM
CC(=NNC(=O)c1cccc(S(=O)(=O)N2CCOCC2)c1)c1ccc(Cl)cc1	.	/	.	/	/
Cc1ccc(CNC(=O)c2cn(C3CCCC3)c(=O)c3c2c2ccccc2n3C)o1	/	56.2µM	/	1.41µM	11.2µM
Oc1ccc(Cl)cc1CNCC1CCCO1 (configuration not stated)	?	50µM	3.2µM	.	.[2.33 µM]
SMILES	HP1b chromo inh	BAZ2B block	JMJD2A Tudor	Sfp PPTase inh	G9a inh
CC(=O)NC(CC(=O)OC(C)C(=O)Nc1ccc(Cl)cn1)c1ccccc1 (configuration not stated)	.	.	.	/	.
COc1ccc(N2C(=O)NC(NS(=O)(=O)c3ccccc3)(C(F)(F)F)C2=O)cc1 (configuration not stated)	.	.	.	.	.
C[C@@H]1COC(=O)O1	/	/	/	.	/
CCOc1ccc(OCCOCCN2CCCC2)cc1	.	?	28µM	?	8.9µM
CC(/C=C1\SC(=S)N(NC(=O)c2cccc(O)c2)C1=O)=C\c1ccccc1	?	11.2µM	22.4µM	?	8.91µM
OCC(O)COc1cccc2ccccc12 (configuration not stated)	/	/	/	.	.
COc1ccc(NC(=O)CN2C(=O)C(C)(C)c3ccccc32)cc1Cl	.	.	.	/	.
CC(C)(C)c1ccccc1OCC(=O)Nc1ncn[nH]1	.	?	.	.	35µM
CN1CCN(c2oc(-c3ccco3)nc2S(=O)(=O)c2ccccc2)CC1	.	.	.	.	?
O=C(CSC(=S)N1CCCC1)c1cc(Br)cc(Br)c1O	?	40µM	?	.	20µM
CN1CCN(CC(=O)Nc2cc(N(C)C)nc3ccccc23)CC1	.	?	.	.	50.1µM
CSCC[C@H](NC(=O)[C@H](CCC(N)=O)NC(=O)[C@H](CCCCN)NC(=O)[C@H](CCCNC(=N)N)NC(=O)[C@H](Cc1ccc(O)cc1)NC(=O)[C@H](CCCNC(=N)N)NC(=O)[C@H](CO)NC(=O)[C@H](Cc1ccc(O)cc1)NC(=O)[C@H](CO)NC(=O)[C@H](CC(=O)O)NC(=O)[C@@H](NC(=O)[C@@H](N)Cc1ccccc1)[C@@H](C)O)C(=O)N[C@@H](C)C(=O)N[C@H](C(=O)N[C@@H](CCCCN)C(=O)N[C@@H](CCCCN)C(=O)N[C@@H](Cc1ccc(O)cc1)C(=O)N[C@@H](CC(C)C)C(=O)N[C@@H](C)C(=O)N[C@@H](C)C(=O)N[C@H](C(=O)N[C@@H](CC(C)C)C(=O)NCC(=O)N[C@@H](CCCCN)C(=O)N[C@@H](CCCNC(=N)N)C(=O)N[C@@H](Cc1ccc(O)cc1)C(=O)N[C@@H](CCCCN)C(=O)N[C@@H](CCC(N)=O)C(=O)N[C@@H](CCCNC(=N)N)C(=O)N[C@H](C(=O)N[C@@H](CCCCN)C(=O)N[C@@H](CC(N)=O)C(=O)N[C@@H](CCCCN)C(N)=O)C(C)C)C(C)C)C(C)C	/	/	/	.	/
CCOC(=O)CN1NC2(CCC(C(C)(C)C)CC2)NC1=S (configuration not stated)	.	?	39.8µM	22.4µM	.[12.7 µM]
COc1ccc(OC)c(C2C(C(=O)c3ccco3)=C(O)C(=O)N2CC2CCCO2)c1 (configuration not stated)	.	?	.	.	50µM
Cc1c(Cl)cccc1NC(=O)Cn1nnc(-c2nc(-c3ccccc3)no2)c1N	.	.	.	/	.
CSc1nc(-c2ccco2)nn1C(=O)c1ccco1	.	.	.	?	39.8µM
CCCOC(=O)Nc1nc2ccccc2o1	.	79.4µM	?	.	50.1µM
CC(C(=O)N(C)C1CCS(=O)(=O)C1)N1C(=O)/C(=C/c2cccs2)SC1=S (configuration not stated)	.	.	?	.	.
Cc1nn2c(=O)cc(COc3ccc(/C=C(\C#N)C(=O)Nc4ccccc4)cc3Cl)nc2s1	.	?	.	/	.
CC(=O)OCC1OC(C#Cc2ccc(Br)cc2)C=CC1OC(C)=O (configuration not stated)	/	/	/	.	/
CCN1C(=O)c2ccccc2S(=O)(=O)c2ccc(C(=O)NCc3ccccc3OC)cc21	.	.	.	/	.
COc1ccc(CNC(=O)c2c([S-])n(-c3ccc(C)cc3)c3cccc[n+]23)cc1	.	/	3.2µM	.	4µM
COc1ccc(CC(=O)OCC(=O)Nc2ccc(N3CCOCC3)cc2)cc1	.	.	.	.	50µM
N=C(N)SCc1ccccn1	.	35.5µM	22.4µM	.	?
O=C(CN1C(=O)/C(=C/c2ccccc2)SC1=S)Nc1ncc(Cc2ccccc2)s1	.	.	.	.	50µM
CCCCNC(=S)NNC(=O)C1=NN(c2cc(C)ccc2C)C(=O)CC1	.	.	.	.	?
C#CCN1N=C(c2ccc(C)cc2)CSC1=O	.	/	.	/	/
COc1ccc(C2(c3ccc(OC)cc3)NC(=O)N(CC(=O)Nc3ccc(N4CCOCC4)cc3)C2=O)cc1	?	?	?	/	40µM
Cc1cc(NC(=O)c2ccc(NC(=O)C3CCCO3)cc2)ccc1Br (configuration not stated)	.	.	.	.	.
